In PubChem BioAssay (Tox21):
Calls of active or inactive are those of the source. Calls come from the whole dose curve; as a rule, active = well fitted curve in the direction sought with a large enough effect in the repeat runs; inconclusive = weak or mixed curves; inactive = flat fitted curve, though single readings scatter.

How the values were obtained:
[1] = qHTS assay to test for compound auto fluorescence at 535 nm (green) in HEK293 cells (AID 720680)
[2] = qHTS assay to test for compound auto fluorescence at 460 nm (blue) in HEK293 cell free culture (AID 720681)
Outline: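 Test compounds were pinned into cell-free culture medium (DMEM with 10% FBS) and fluorescence was read directly at Ex/Em 405/460 nm. Signals were expressed as fluorescence equivalents of triamterene, with DMSO vehicle as control.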

[3] = qHTS assay to test for compound auto fluorescence at 535 nm (green) in HEK293 cell free culture (AID 720682)
Outline: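 Using fluorescein as calibrant, autofluorescence was quantified at 485/535 nm in cell-free DMEM containing 10% FBS after pintool addition of compound or vehicle.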

[4] = qHTS assay to test for compound auto fluorescence at 590 nm (red) in HEK293 cell free culture (AID 720683)
Outline: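 Tox21 10K library compounds were pinned into cell-free DMEM with 10% FBS and fluorescence was read at excitation 540 nm. Activity is expressed as Rose Bengal sodium equivalency.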

[5] = qHTS assay to test for compound auto fluorescence at 590 nm (red) in HepG2 cell free culture (AID 720684)
Outline: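 Readout: intrinsic compound fluorescence at 590 nm emission after 540 nm excitation, scaled to Rose Bengal sodium. Matrix was cell-free MEM with 10% FBS; DMSO vehicle wells served as control.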

[6] = qHTS assay to test for compound auto fluorescence at 460 nm (blue) in HepG2 cell free culture (AID 720685)
Outline: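 Cell-free plates of MEM plus 10% FBS received 23 nL compound or DMSO vehicle; blue-channel (405/460 nm) intensity scored against triamterene as reference fluorophore.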

[7] = qHTS assay to test for compound auto fluorescence at 535 nm (green) in HepG2 cell free culture (AID 720686)
[8] = qHTS assay to test for compound auto fluorescence at 460 nm (blue) in HepG2 cells (AID 720687)
Outline: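 Cells (2,000/well in MEM with 10% FBS) attached overnight at 37 C, then were exposed to compound or DMSO for 1 hr at 37 C, 5% CO2. Fluorescence read at Ex/Em 405/460 nm, expressed as triamterene-equivalent signal.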
% is set by controls: 0 for no effect and ±100 for the full control effect.

CCCCOc1ccc(OCCCN2CCOCC2)cc1
inactive: fluorescence, % of fluorescein [1] 0.0257% [at 18.6 µM] | fluorescence, % of fluorescent control [2] -0.123% [at 18.6 µM] | activity change [3] 0.0858% [at 18.6 µM] | fluorescence, % of fluorescent control [4] -0.046% [at 18.6 µM] | fluorescence, % of Rose Bengal [5] 0.461% [at 18.6 µM] | fluorescence, % of fluorescent control [6] -0.102% [at 18.6 µM] | fluorescence, % of fluorescein control [7] -0.0254% [at 18.6 µM] | fluorescence, % of fluorescent control [8] -0.0756% [at 18.6 µM]

C=CC(=O)[O-].C=CC(=O)[O-].[Zn+2]
inactive: outcome [1] | Potency [2] | outcome [3] | outcome [4] | outcome [5] | Potency [6] | outcome [7]

c1csc(SSc2cccs2)c1
inactive: outcome [1] | Potency [2] | outcome [3] | outcome [4] | outcome [5] | Potency [6] | outcome [7] | Potency [8]

O=c1cc(-c2ccccc2)oc2ccc3ccccc3c12
inactive: outcome [1] | Potency [2] | outcome [3] | outcome [4] | outcome [5] | Potency [6] | outcome [7] | Potency [8]

OCCOCC#CCOCCO
inactive: outcome [1] | Potency [2] | outcome [3] | outcome [4] | outcome [5] | Potency [6] | outcome [7]

CCCCC(CC)COP(=O)(O)O (centres undefined)
inactive: outcome [1] | Potency [2] | outcome [3] | outcome [4] | outcome [5] | Potency [6] | outcome [7] | Potency [8]

O=C(OCC(O)CO)c1ccccc1Nc1ccnc2cc(Cl)ccc12 (centres undefined)
inactive: fluorescence, % of fluorescein [1] -0.106% [at 18.6 µM] | fluorescence, % of fluorescent control [2] 0.416% [at 18.6 µM] | activity change [3] 0.0295% [at 18.6 µM] | fluorescence, % of fluorescent control [4] 0.0763% [at 18.6 µM] | fluorescence, % of Rose Bengal [5] 0.268% [at 18.6 µM] | fluorescence, % of fluorescent control [6] 0.0675% [at 18.6 µM] | fluorescence, % of fluorescein control [7] -0.0285% [at 18.6 µM] | fluorescence, % of fluorescent control [8] 0.322% [at 18.6 µM]

C[C@@H](O[C@H]1OCCN(Cc2n[nH]c(=O)[nH]2)[C@H]1c1ccc(F)cc1)c1cc(C(F)(F)F)cc(C(F)(F)F)c1
inactive: outcome [1] | Potency [2] | outcome [3] | outcome [4] | outcome [5] | Potency [6] | outcome [7]

CCOC(=O)/C=C/C(=O)OCC
inactive: outcome [1] | Potency [2] | outcome [3] | outcome [4] | outcome [5] | Potency [6] | outcome [7] | Potency [8]

CC(=O)OCC(=O)NCCCOc1cccc(CN2CCCCC2)c1
inactive: outcome [1] | Potency [2] | outcome [3] | outcome [4] | outcome [5] | Potency [6] | outcome [7] | Potency [8]

CCCC(C(=O)OCCN(CC)CC)(c1ccccc1)c1ccccc1
inactive: outcome [1] | Potency [2] | outcome [3] | outcome [4] | outcome [5] | Potency [6] | outcome [7]

CCCCCCC(C)(C)C(=O)O
inactive: outcome [1] | Potency [2] | outcome [3] | outcome [4] | outcome [5] | Potency [6] | outcome [7] | Potency [8]

CC(=O)OCCN(CCOC(C)=O)c1ccc(N=Nc2ccc([N+](=O)[O-])cc2C#N)cc1
inactive: outcome [1] | Potency [2] | outcome [3] | outcome [4] | outcome [5] | Potency [6] | outcome [7] | Potency [8]

Cc1cscn1
inactive: outcome [1] | Potency [2] | outcome [3] | outcome [4] | outcome [5] | Potency [6] | outcome [7] | Potency [8]

CC[N+](CC)(CCNC(=O)C(=O)NCC[N+](CC)(CC)Cc1ccccc1Cl)Cc1ccccc1Cl
inactive: outcome [1] | Potency [2] | outcome [3] | outcome [4] | outcome [5] | Potency [6] | outcome [7] | Potency [8]

CN1C(=O)N(c2ccccc2Br)Cc2cnc(Nc3ccc4c(c3)OCC(CO)O4)nc21 (centres undefined)
inactive: outcome [1] | Potency [2] | outcome [3] | outcome [4] | outcome [5] | Potency [6] | outcome [7] | Potency [8]

C=CC(=O)OCC1CC2CC1C1CCC(COC(=O)C=C)C21 (centres undefined)
inactive: outcome [1] | Potency [2] | outcome [3] | outcome [4] | outcome [5] | Potency [6] | outcome [7] | Potency [8]

CC(C)c1nc(CN(C)C(=O)N[C@H](C(=O)N[C@@H](Cc2ccccc2)C[C@H](O)[C@H](Cc2ccccc2)NC(=O)OCc2cncs2)C(C)C)cs1
inactive: outcome [1] | Potency [2] | outcome [3] | outcome [4] | outcome [5] | Potency [6] | outcome [7] | Potency [8]

CCCCCCCCN
inactive: outcome [1] | Potency [2] | outcome [3] | outcome [4] | outcome [5] | Potency [6] | outcome [7] | Potency [8]

c1cc(N(CC2CO2)CC2CO2)ccc1Cc1ccc(N(CC2CO2)CC2CO2)cc1 (centres undefined)
inactive: outcome [1] | Potency [2] | outcome [3] | outcome [4] | outcome [5] | Potency [6] | outcome [7] | Potency [8]

O=C1c2ccccc2C(=O)C1(O)O
inactive: outcome [1] | Potency [2] | outcome [3] | outcome [4] | outcome [5] | Potency [6] | outcome [7]

Cc1[nH]cnc1CN1CCc2c(c3ccccc3n2C)C1=O
inactive: outcome [1] | Potency [2] | outcome [3] | outcome [4] | outcome [5] | Potency [6] | outcome [7] | Potency [8]

CCCCCC[C@@H](O)C/C=C\CCCCCCCC(=O)O
inactive: outcome [1] | Potency [2] | outcome [3] | outcome [4] | outcome [5] | Potency [6] | outcome [7] | Potency [8]

Nc1nc2ccc([N+](=O)[O-])cc2s1
inactive: outcome [1] | Potency [2] | outcome [3] | outcome [4] | outcome [5] | Potency [6] | outcome [7] | Potency [8]

O=C1NCCN1CCO
inactive: outcome [1] | Potency [2] | outcome [3] | outcome [4] | outcome [5] | Potency [6] | outcome [7]
